In the library only some 3.7% were active in any assay of this set; here they are far more common.
HepG2 viability: qHTS for Inhibitors of TGF-b: Cytotox Counterscreen; HepG2 CAGA-GFP viability, ATP luminescence, 18 h; Potency, µM (series often up to 46.1 µM), without a hit: top-dose activity change, negative = cytotoxicity, usual class: cytotoxic; 410,000 compounds, 0.76% hits; AID 588856, 2011
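CellTiter-Glo luminescence gave cytotoxicity after 18 hours at 37 degrees C. The cells were HepG2 CAGA-GFP in 1% FBS DMEM, stimulated with 500 pg/mL TGF-beta after compound addition. %Activity was normalised to no-cell wells (complete cell-killing) and DMSO (no toxicity), and curves were fitted and classified.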
GLP-1R inv ag: qHTS of GLP-1 Receptor Inverse Agonists (Inhibition Mode); Glucagon-like peptide 1 receptor (Homo sapiens), P43220; HEK293 GLP-1R CRE-luciferase, luminescence, 24 h; GLP-1R form is constitutively active; Potency, µM (highest dose often 38.3 µM), without a hit: at the top dose activity change, negative = inhibition, hits mostly inhibitors; 410,000 compounds, 1.6% hits; also: % is scaled to controls: 0 for no effect and ±100 for the full control effect; nearly all actives have a fitted effect of over 55% in size
Target sequence (P43220 whole entry, looked up): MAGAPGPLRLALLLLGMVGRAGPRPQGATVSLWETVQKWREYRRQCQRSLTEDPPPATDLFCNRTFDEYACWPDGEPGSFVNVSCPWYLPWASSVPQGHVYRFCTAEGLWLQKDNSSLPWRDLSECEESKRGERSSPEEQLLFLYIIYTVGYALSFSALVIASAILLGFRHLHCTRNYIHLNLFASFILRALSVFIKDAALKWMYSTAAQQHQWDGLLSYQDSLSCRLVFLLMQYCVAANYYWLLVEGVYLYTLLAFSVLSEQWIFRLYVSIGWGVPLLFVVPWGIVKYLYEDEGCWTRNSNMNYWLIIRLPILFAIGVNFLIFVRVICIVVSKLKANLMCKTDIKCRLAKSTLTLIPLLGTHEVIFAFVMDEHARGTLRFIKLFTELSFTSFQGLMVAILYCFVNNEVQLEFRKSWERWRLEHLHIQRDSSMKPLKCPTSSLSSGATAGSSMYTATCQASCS
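Stable HEK293 clone (constitutively active GLP-1R + cAMP-response luciferase); 200 cells/uL plated, 12 h pre-culture, compound 24 hr, 37 deg C/5% CO2; detection reagent 12 min RT; luminescence.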
ATXN viability: Viability Counterscreen for Primary qHTS for Inhibitors of ATXN expression. S2 cells (HEK-293 line with an ATXN2-luciferase reporter) viability, CellTiter-Fluor protease fluorescence, 24 h. Potency, µM (highest dose often 56.7 µM), usual class: cytotoxic. 400,000 compounds, 0.49% hits; also: nearly all actives have a fitted effect of over 40% in size
ATXN2 expr inh: Primary qHTS for Inhibitors of ATXN expression; HEK-293 ATXN2-luciferase reporter, luminescence, 24 h; Potency, µM (highest dose often 57 µM), inactives show top-dose activity change, negative = inhibition, most hits filed as inhibitors; 360,000 compounds, 0.72% hits; also: % is scaled to controls: 0 for no effect and ±100 for the full control effect; nearly all actives have a fitted effect of over 55% in size
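ATXN2-luciferase reporter cells (luciferase flanked by upstream and downstream ATXN2 gene portions) were treated 24 h at 37 °C with compounds at up to 57 uM. SteadyGlo luminescence gave expression; GF-AFC fluorescence gave viability.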
TGFb SMAD3 inh: qHTS for Inhibitors of TGF-b; AID 588855, 2011; Potency, µM (top dose mostly 46.1 µM), for inactives: at the top dose activity, negative = inhibition, hits mostly inhibitors; HepG2 CAGA-GFP TGF-b/SMAD3 reporter, GFP fluorescence, 18 h; TGF-beta stimulated, 500 pg/mL final; 410,000 compounds, 1.2% hits; also: % is scaled to controls: 0 for no effect and ±100 for the full control effect; nearly all actives have a fitted effect of over 65% in size
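Using HEPG2 CAGA-GFP reporter cells at 1000 cells/well, we pinned test compounds, stimulated with recombinant TGF-beta (500 pg/mL final) and measured total well GFP after 18 h.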
GLP1R ag: qHTS of GLP-1 Receptor Agonists; Glucagon-like peptide 1 receptor (Homo sapiens), P43220; HEK293 GLP-1R CRE-luciferase, luminescence, 4-6 h; cells express a hypersensitive GLP-1R form; Potency, µM (series often up to 45.6 µM), without a hit: top-dose activation, hits mostly activators; 380,000 compounds, 0.007% hits; also: % of control where 0% means no effect
* = called active by the depositor. Calls follow the shape of the dose curve; as a rule, active = well fitted curve in the direction sought with a large enough effect; inconclusive = small, poorly fitted or top-dose-only effect, or another doubt; inactive = no such curve, though single readings can be large; an effect the other way counts as inactive or inconclusive. Potency is read from the fitted curve at half-maximal effect.

What do the screens show for `Cc1ccccc1Nc1cc(C(=O)NCc2cccs2)c2ccccc2n1`?
HepG2 viability: -23%; GLP-1R inv ag: inconclusive; ATXN viability: inconclusive; ATXN2 expr inh: -14%; TGFb SMAD3 inh: -30%

How did O=C(NCCSCc1ccc(Cl)cc1Cl)c1ccc(CN2CCOCC2)cc1 do in these assays?
HepG2 viability: -28%; GLP-1R inv ag: 10µM*; ATXN viability: inactive; ATXN2 expr inh: -21%; TGFb SMAD3 inh: 0%; GLP1R ag: 1%

Results for CCNC(=S)Nc1ccc(N(c2ccccc2)C(C)C)cc1 ?
HepG2 viability: -11%; GLP-1R inv ag: inconclusive; ATXN viability: inactive; ATXN2 expr inh: -21%; TGFb SMAD3 inh: inconclusive; GLP1R ag: 4%

Results for COc1cc(NC(=O)CN2c3ccccc3CC2C)cc(OC)c1OC (stereo not drawn) ?
HepG2 viability: -24%; GLP-1R inv ag: 1%; ATXN viability: inactive; ATXN2 expr inh: -2%; TGFb SMAD3 inh: 3%; GLP1R ag: 0%

Results for COc1ccc(NS(=O)(=O)c2ccc3[nH]c4c(c3c2)CCCCCC4)cc1 ?
HepG2 viability: -103%; GLP-1R inv ag: inconclusive; ATXN viability: inconclusive; ATXN2 expr inh: inconclusive; TGFb SMAD3 inh: inconclusive

How did COc1ccc(C2c3[nH]c4ccc(OC)cc4c3CCN2C(=O)Nc2ccccc2)cc1 (stereo not drawn) do in these assays?
HepG2 viability: -23%; GLP-1R inv ag: 5.6µM*; ATXN viability: inconclusive; ATXN2 expr inh: -23%; TGFb SMAD3 inh: 8.9µM*

How did Cc1noc(C)c1-c1ccc(C(=O)Nc2ccc(C(C)C)cc2)c2occc12 do in these assays?
HepG2 viability: -51%; GLP-1R inv ag: 4.5µM*; ATXN viability: inconclusive; ATXN2 expr inh: -7%; TGFb SMAD3 inh: -4%; GLP1R ag: 0%

What do the screens show for `COc1ccc(OC)c(CNC(=O)c2ccc(NC(=O)c3nsc4ccccc34)cc2)c1`?
HepG2 viability: -32%; GLP-1R inv ag: -14%; ATXN viability: inactive; ATXN2 expr inh: 7%; TGFb SMAD3 inh: 5%

What do the screens show for `CCC(C(=O)Nc1cc(-c2nc3cccnc3s2)ccc1C)c1ccccc1` (stereo not drawn)?
HepG2 viability: 4%; GLP-1R inv ag: 8%; ATXN viability: inactive; ATXN2 expr inh: 50%; TGFb SMAD3 inh: -8%

How did CN1CCC(COc2cnc(-c3cccc(Cn4nc(-c5cccc(C#N)c5)ccc4=O)c3)nc2)CC1 do in these assays?
ATXN2 expr inh: -24%

What do the screens show for `CCCc1nc2c(=O)n(C)c(=O)nc-2n(C)n1`?
HepG2 viability: 1.1µM*; GLP-1R inv ag: inconclusive; ATXN2 expr inh: 4.2µM*; TGFb SMAD3 inh: 1.1µM*; GLP1R ag: -5%

What do the screens show for `CCCC(=O)NC(=S)Nc1ccc(S(=O)(=O)N2CCc3ccccc32)cc1`?
HepG2 viability: -10%; GLP-1R inv ag: 8.9µM*; ATXN viability: inactive; ATXN2 expr inh: inconclusive; TGFb SMAD3 inh: inconclusive; GLP1R ag: 19%

How did COc1ccc(/C=N\NC(=O)COc2ccc(C(C)(C)C)cc2)cc1Cn1nc(C)cc1C do in these assays?
HepG2 viability: -63%; GLP-1R inv ag: inconclusive; ATXN viability: inactive; ATXN2 expr inh: -38%; TGFb SMAD3 inh: 5.6µM*; GLP1R ag: -5%

How did COc1cccc(CNC(=O)c2cc(-c3ccc(Cl)cc3)n[nH]2)c1 do in these assays?
HepG2 viability: -46%; GLP-1R inv ag: 0%; TGFb SMAD3 inh: inconclusive

How did COC(=O)c1c(NC(=S)NN2CCN(C)CC2)sc2c1CCC(C)C2 (stereo not drawn) do in these assays?
HepG2 viability: -40%; GLP-1R inv ag: 10µM*; ATXN viability: inconclusive; ATXN2 expr inh: inconclusive; TGFb SMAD3 inh: inconclusive; GLP1R ag: 15%

What do the screens show for `CCOc1ccccc1C(=O)N[C@H](C(=O)Nc1nc2c(s1)CCCC2)C(C)C`?
HepG2 viability: -4%; GLP-1R inv ag: 10µM*; ATXN viability: inactive; ATXN2 expr inh: -9%; TGFb SMAD3 inh: inconclusive; GLP1R ag: 21%

How did O=Nc1c(-c2c(O)[nH]c3cc(Br)ccc23)[nH]c2ccccc12 do in these assays?
HepG2 viability: 7.9µM*; GLP-1R inv ag: inconclusive; ATXN viability: 11µM*; ATXN2 expr inh: inconclusive; TGFb SMAD3 inh: 8.9µM*; GLP1R ag: -10%

Results for COc1cc(CN2CCC(C(=O)NC(c3ccc(-c4ccccc4)cc3)c3cnccn3)CC2)cc(OC)c1 (stereo not drawn) ?
HepG2 viability: 22µM*; GLP-1R inv ag: inconclusive; ATXN viability: inconclusive; ATXN2 expr inh: inconclusive; TGFb SMAD3 inh: inconclusive; GLP1R ag: -1%

What do the screens show for `O=C(CCC(=O)N/N=C/c1ccco1)N/N=C/c1ccco1`?
HepG2 viability: 14%; GLP-1R inv ag: 1%; ATXN viability: inactive; ATXN2 expr inh: -16%; TGFb SMAD3 inh: 0%; GLP1R ag: 0%

What do the screens show for `COc1ccc(Sc2ccc(NC(=O)c3ccccc3Cl)cc2C#N)cc1`?
HepG2 viability: -29%; GLP-1R inv ag: 13µM*; ATXN viability: inactive; ATXN2 expr inh: -28%; TGFb SMAD3 inh: -27%; GLP1R ag: 2%

What do the screens show for `CN1/C(=C\C=C2/SC(=S)NC2=O)C(C)(C)c2ccccc21`?
HepG2 viability: -40%; GLP-1R inv ag: inconclusive; ATXN viability: 28µM*; TGFb SMAD3 inh: 35%; GLP1R ag: 5%

What do the screens show for `CN(C)CCCN(C(=O)c1ccc(C(=O)c2ccccc2)cc1)c1nc2cc3c(cc2s1)OCO3`?
HepG2 viability: 11µM*; GLP-1R inv ag: inconclusive; ATXN viability: inconclusive; ATXN2 expr inh: inconclusive; TGFb SMAD3 inh: inconclusive; GLP1R ag: -30%

Results for Cc1cccc(N2C(=O)CSC23C(=O)N(CC(=O)NCc2ccccc2Cl)c2ccccc23)c1 (stereo not drawn) ?
HepG2 viability: -26%; GLP-1R inv ag: 10µM*; ATXN viability: inactive; ATXN2 expr inh: -9%; TGFb SMAD3 inh: -4%; GLP1R ag: 2%

Results for CCOC(=O)c1cc(-c2ccc(OC)cc2)n(CCC(=O)NC2CCN(Cc3ccccc3)CC2)c1C ?
HepG2 viability: -78%; GLP-1R inv ag: inconclusive; ATXN viability: inactive; TGFb SMAD3 inh: inconclusive; GLP1R ag: -7%

Results for O=C(Cc1ccccc1)NC(NC(=S)Nc1cc(Cl)ccc1Cl)C(Cl)(Cl)Cl (stereo not drawn) ?
HepG2 viability: 5%; GLP-1R inv ag: inconclusive; ATXN viability: inactive; ATXN2 expr inh: -1%; TGFb SMAD3 inh: -5%; GLP1R ag: -11%
